Bioassay records (PubChem)
Rows were chosen to be rich in hits. Some 2.8% of all compounds tested hit in one or more screens of this group.
SENP6 block = blocks the human protease SENP6. Q9GZR1. Recombinant SENP6 catalytic domain, aminoluciferin luminescence. inhibition, % at 10 µM. 330,000 compounds, 1.8% hits;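 active = inhibition above about 50% at the single tested dose, limit read from the data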;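 also: plate controls were DMSO wells with enzyme for no effect and DMSO wells lacking enzyme for full effect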
SENP7 block = SENP7 protease inhibition. recombinant SENP7, Z-RLRGG-aminoluciferin luminescence, 40 min. inhibition, % at 5 µM. 330,000 compounds, 1.5% hits. AID 434973;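 active = inhibition above about 50% at the single test dose, limit read from the data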;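 also: plate controls were DMSO with enzyme for no effect and no enzyme buffer wells for full effect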
SENP8 block-1 = inhibitors of human SENP8 protease; 360,000 compounds, 0.64% hits; inhibition, % at 20 µM; Q96LD8; recombinant SENP8, Nedd8 substrate fluorescence; in the data active = inhibition mostly above about 40%, no sharp cut-off; inactive = mostly below about 27%
Target sequence (Q96LD8 whole entry, looked up): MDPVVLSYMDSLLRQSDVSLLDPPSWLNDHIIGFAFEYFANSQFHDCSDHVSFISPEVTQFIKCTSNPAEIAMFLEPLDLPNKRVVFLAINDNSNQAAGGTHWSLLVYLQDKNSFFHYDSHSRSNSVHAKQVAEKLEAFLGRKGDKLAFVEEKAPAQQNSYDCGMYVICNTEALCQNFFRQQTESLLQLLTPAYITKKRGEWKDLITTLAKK
HSP90 refold inh = inhibitors of HSP90 luciferase refolding in rabbit reticulocyte lysate; luciferase refolding luminescence, 3 h; inhibition, % at 5.6 µM; 290,000 compounds, 0.91% hits;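 active = inhibition above the screen-wide mean plus 3 SD, computed separately per campaign, cut at about 16% in these data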;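 also: 0% = DMSO wells and 100% = 60 µM geldanamycin wells; inhibitors lower the luminescence because luciferase stays unfolded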
SENP8 block-2 = SENP8 protease inhibition; Q96LD8; purified SENP8, Z-RLRGG-aminoluciferin cleavage, luminescence; 330,000 compounds, 1.2% hits; inhibition, % at 10 µM; AID 2540; in the data active = inhibition above about 50%
SENP8 confirm = confirmation of human SENP8 protease inhibitors. shares compounds with SENP7 block. Recombinant SENP8, Z-RLRGG-aminoluciferin luminescence, 60 min. inhibition, % at 12.5 µM. 6,200 compounds, 40% hits;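 active = mean inhibition across replicates above about 50%, limit read from the data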
SENP6 conf = confirmation of human SENP6 protease inhibitors. shares compounds with SENP7 block. recombinant SENP6, Z-RLRGG-aminoluciferin luminescence. inhibition, % at 12.5 µM. 6,200 compounds, 58% hits. AID 488915
SENP7 confirm = confirmation of human SENP7 protease inhibitors; shares compounds with SENP7 block; recombinant SENP7, Z-RLRGG-aminoluciferin luminescence, 40 min; inhibition, % at 12.5 µM; 6,200 compounds, 69% hits; AID 488917
Casp3 select = inhibits human caspase-3 in SENP selectivity test. shares compounds with SENP7 block. purified caspase-3, Z-DEVD-aminoluciferin luminescence, 60 min. inhibition, % at 12.5 µM. 6,200 compounds, 60% hits;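 active = mean inhibition above about 50%, limit read from the data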;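 also: plate controls were enzyme with DMSO for no effect and wells without caspase-3 for full effect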
Target sequence (P42574 28-227 limits assumed): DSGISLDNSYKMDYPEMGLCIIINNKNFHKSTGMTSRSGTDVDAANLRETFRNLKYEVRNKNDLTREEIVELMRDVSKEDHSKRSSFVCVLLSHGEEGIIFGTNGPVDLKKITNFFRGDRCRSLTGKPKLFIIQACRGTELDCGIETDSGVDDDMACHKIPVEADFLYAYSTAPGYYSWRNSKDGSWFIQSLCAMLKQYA
Luc interf = interferes with luciferase luminescence in SENP counter-screen; shares compounds with SENP7 block; Pre-incubated SENP8/Z-RLRGG-aminoluciferin, luciferase luminescence interference; inhibition, % at 12.5 µM; 6,200 compounds, 39% hits;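 active = mean inhibition above about 50% when retested at one dose, limit read from the data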;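 also: plate controls were DMSO wells with completed reaction for no effect and substrate without enzyme for full effect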
Starred values were filed as active, the others as inactive; / = no result given.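 The calls were made as follows, unless noted: active = mean inhibition above about 50% in the one-dose retest (limit read from the data); inactive = the rest.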

SMILES	SENP6 block	SENP7 block	SENP8 block-1	HSP90 refold inh	SENP8 block-2	SENP8 confirm	SENP6 conf	SENP7 confirm	Casp3 select	Luc interf
Clc1ccc2oc(-c3ccccn3)nc2c1	67*	57*	-42	1	28	33	56*	86*	78*	31
CCOC(=O)n1c(=O)n(C)c2ccc(Cl)cc21	1	4	0	-4	4	/	/	/	/	/
O=C1NC2NC(=O)N(C(Cc3ccccc3)C(=O)O)C2N1 (stereo not given)	60*	5	17	0	2	-26	-24	-11	-6	-8
CN(C)S(=O)(=O)c1ccc2nc(NC(=O)c3cccs3)sc2c1	73*	55*	-237	6	40	77*	74*	90*	72*	76*
COc1ccc(C(OC(=O)c2ccco2)C(=O)NCc2ccco2)cc1 (stereo not given)	-5	-1	6	6	1	/	/	/	/	/
O=C(O)C[C@H]1c2ccccc2S(=O)(=O)N1C1CCCCC1	-8	0	7	/	-5	/	/	/	/	/
c1ccc(-c2noc(C3CCC3)n2)nc1	-19	-5	18	-2	-5	/	/	/	/	/
Cc1nc(C)c(-c2csc(Nc3ncccc3C)n2)s1	67*	59*	5	-3	61*	52*	60*	86*	50	25
Cc1cnc(NC(=O)c2ccc3c(c2)OCCO3)s1	91*	92*	-411	/	84*	47	84*	97*	79*	0
Cc1nc2ccccc2c2c1C(=O)N(c1cccc(C(=O)O)c1)C2=O	-3	-4	8	2	4	/	/	/	/	/
Cc1nc(/C(N)=N/OC(=O)c2cccc(Cl)c2)c(C(F)(F)F)o1	-7	4	10	1	-7	/	/	/	/	/
FC(F)(F)c1cc(Cl)c2nc(-c3ccccc3)cn2c1	83*	87*	-223	5	76*	46	81*	94*	69*	47
COc1cc(NC(=O)n2ncc3cc(Cl)ccc32)cc(OC)c1	38	28	23	-2	54*	-24	-1	18	20	-11
COC(=O)C1=C(C(=O)OC)N2C=CC=CC2(C)C(C(=O)OC)=C1C(=O)OC (stereo not given)	/	/	14	6	/	/	/	/	/	/
COc1ccc(C(=O)/C=C/Nc2ccc(NC(C)=O)cc2)cc1OC	-16	5	-173	-1	-6	/	/	/	/	/
FC(F)Oc1ccccc1/C=N/n1cnc2ccccc21	7	-8	3	-7	-14	/	/	/	/	/
O=C(CCNc1ccc(F)cc1)c1cc2ccccc2o1	13	-9	20	-9	2	/	/	/	/	/
CCOC(=O)c1c(C)[nH]c(C(=O)COC(=O)C2=NNC(=O)CC2)c1C	-3	0	7	-1	5	/	/	/	/	/
Brc1ccc(-c2nc(-c3ccccc3)no2)o1	90*	92*	10	-3	85*	-4	87*	99*	70*	28
N/C(=N\OC(=O)c1cccs1)c1cccnc1	19	2	12	-3	-2	/	/	/	/	/
O=C(O)c1cccc(NC(=S)NC(NC(=O)c2ccccc2[N+](=O)[O-])C(Cl)(Cl)Cl)c1 (stereo not given)	6	0	6	1	3	/	/	/	/	/
Cc1ccc(-c2cc(-c3ccc(F)cc3)n[nH]2)c(O)c1	83*	76*	2	-1	79*	86*	86*	95*	43	76*
Cc1cccc(NC(=O)CSc2nnc([C@H](C)NC(=O)OC(C)(C)C)o2)c1C	-4	-1	13	3	4	/	/	/	/	/
O=C(O)c1ccccc1CSc1nc2ccccc2[nH]1	70*	47	0	3	47	72*	70*	87*	88*	76*
CCOC(=O)N1CCC(N2CC34C=CC(O3)C(C(=O)Nc3ccc(C)cc3)C4C2=O)CC1 (stereo not given)	9	-5	7	1	-1	/	/	/	/	/
SMILES	SENP6 block	SENP7 block	SENP8 block-1	HSP90 refold inh	SENP8 block-2	SENP8 confirm	SENP6 conf	SENP7 confirm	Casp3 select	Luc interf
O=C(CCCN1C(=O)/C(=C/c2ccccc2Cl)SC1=S)Nc1cccnc1	36	51*	18	9	47	0	48	14	24	6
CSCc1c(C(=O)Nc2ccc(N3CCOCC3)cc2)oc2ccccc12	-18	1	20	-10	0	/	/	/	/	/
O=S(=O)(Nc1nc(-c2sccc2Cl)cs1)c1cc(Cl)ccc1Cl	74*	3	37	1	10	9	15	5	6	11
NS(=O)(=O)c1ccc(CCNC(=O)C2CCN(c3ncnc4c3nc3n4CCCCC3)CC2)cc1	-17	14	6	-1	-8	/	/	/	/	/
C/C(=N/Nc1ccccc1[N+](=O)[O-])c1ccc([N+](=O)[O-])cc1	-10	-2	34	-7	-4	/	/	/	/	/
CC1CCCN(C(=O)Nc2cccc(NC(=O)N3CCCC(C)C3C)c2)C1C (stereo not given)	-16	-13	-7	-1	-11	/	/	/	/	/
O=C(/C=C/c1ccc2c(c1)OCCCO2)c1ccccc1O	88*	84*	22	0	81*	91*	93*	92*	57*	26
CC(=O)CSc1nc2cc3c(cc2cc1C#N)OCCO3	91*	97*	-284	-2	95*	84*	87*	58*	86*	27
Oc1ccccc1OCc1nc2ccccc2s1	82*	81*	10	3	70*	-4	76*	94*	78*	80*
COC(=O)c1ccc(Cn2cc([N+](=O)[O-])cn2)cc1	-8	8	2	2	-4	/	/	/	/	/
Cc1ccc(-c2nc(CS(=O)CC(=O)NC3CCCCC3)c(C)o2)cc1 (stereo not given)	-10	1	2	4	2	/	/	/	/	/
COc1ccc2cc3cc(C(=O)N4CCCCC4C)oc3nc2c1 (stereo not given)	64*	67*	-410	-2	52*	64*	61*	88*	75*	22
CCCN(CC1CC1)c1nc(N)c2c(N)nc(OC)cc2c1C#N	82*	4	-499	2	80*	7	12	2	-5	-16
CCOC(=O)Nc1ccc(C(=O)Oc2ccccc2)c(O)c1	43	53*	1	0	21	29	33	69*	20	43
O=C(O)c1ccccc1NN=Cc1ccccc1	/	/	2	/	/	/	/	/	/	/
COc1ccc(/C=N/n2c(C)nc3ccccc3c2=O)cc1	-26	-7	11	0	-1	/	/	/	/	/
